We go through 9 compounds from PubChem BioAssay (NCI).

Compounds without any hit were thinned out: in the full panel of roughly 83,000, 20% have a hit.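 Single-dose data. Exposure time 48 hours. Values below 10 considered active.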 Values without a mark were called inactive. Activity calls are given as the source filed them.

Some test systems named below: NCI-H23 lung; NCI-H322M lung; HOP-62 NSCLC; NCI-H460 lung; HOP-92 NSCLC; NCI-H522 lung; A549/ATCC NSCLC; 786-0 renal; COLO 205 colon; DU-145 prostate; K-562 leukemia; MDA-MB-231 breast; SF-268 CNS; SF-295 CNS; SF-539 CNS; UACC-257 melanoma; M14 melanoma; HCT-15 colon; MALME-3M melanoma; RXF 393 renal.
What all share (assay): NCI-60 one-dose screen, 48 h (100 = growth as untreated, 0 = no growth, -100 = all killed)
What all share (conditions): 10 µM unless noted

In the case of `O=C(CCN1C(=O)c2ccccc2C1=O)Nc1ccc(Cl)cc1`, the growth in the test with NCI-H23 lung was 66.4%; in the test with NCI-H322M lung it was 82.2%; in the test on HOP-62 NSCLC, 54.8%; in the test on NCI-H460 lung, 44.1%; in the test on HOP-92 NSCLC, 64.3%; with NCI-H522 lung it was 66.3%. For the same compound, the growth is 79.2% with A549/ATCC NSCLC; 65.8% in the test with 786-0 renal; 118% in the test with COLO 205 colon; 67.2% in the test on DU-145 prostate; 60.7% in the test with K-562 leukemia; 114% in the test with MDA-MB-231 breast. Besides, the growth in the test with SF-268 CNS was 73.6%; in the test on SF-295 CNS it was 28.4%; with SF-539 CNS, 86.5%; in the test with UACC-257 melanoma, 98.2%; with M14 melanoma, 92.7%; in the test on HCT-15 colon it was 61.7%.

Take `COc1ccc(-c2c(-c3ccc(OC)c(O)c3)cnc3ncnn23)cc1`: the growth was 99.9% in the test with NCI-H23 lung; 106% with NCI-H322M lung; 111% with HOP-62 NSCLC; 108% in the test on NCI-H460 lung; 95.1% in the test with HOP-92 NSCLC; 96% with NCI-H522 lung. In addition, the growth with A549/ATCC NSCLC was 100%; in the test on 786-0 renal, 103%; in the test on COLO 205 colon, 126%; in the test with DU-145 prostate, 105%; in the test with MALME-3M melanoma, 111%; in the test on MDA-MB-231 breast, 102%. Besides, the growth is 101% in the test on SF-268 CNS; 102% with SF-295 CNS; 98.6% in the test with SF-539 CNS; 105% in the test on UACC-257 melanoma; 106% in the test on M14 melanoma; 100% in the test on HCT-15 colon.

On to `Brc1ccc(Nc2nc3ccccc3nc2Nc2ccc(Br)cc2)cc1`, for which the growth was -16.4% (active) in the test on NCI-H23 lung; -13.1% (active) in the test with NCI-H322M lung; -63.4% (active) in the test with HOP-62 NSCLC; 2% (active) in the test with NCI-H460 lung; -25.9% (active) with HOP-92 NSCLC; -54.1% (active) in the test with NCI-H522 lung. For the same compound, the growth is -6.83% (active) with A549/ATCC NSCLC; -30.2% (active) with 786-0 renal; -96.2% (active) in the test on COLO 205 colon; 14.2% in the test with DU-145 prostate; -20% (active) in the test on K-562 leukemia; -80.4% (active) in the test on MDA-MB-231 breast. Also, the growth was -32.9% (active) in the test with RXF 393 renal; 3.08% (active) with SF-268 CNS; -75.6% (active) with SF-295 CNS; -8.61% (active) with SF-539 CNS; -43% (active) in the test on UACC-257 melanoma; -60.7% (active) in the test on M14 melanoma. Further, the growth in the test on HCT-15 colon is -21% (active).

On to `COc1ccc(C2NCCc3c2[nH]c2ccccc32)cc1CN1CCN(c2ccc(F)cc2)CC1` (stereo not drawn), for which the growth in the test with NCI-H23 lung was 64.8%; with NCI-H322M lung, 78.5%; in the test on HOP-62 NSCLC, 63.4%; with NCI-H460 lung, 5.7% (active); in the test on HOP-92 NSCLC it was -18.7% (active); in the test with NCI-H522 lung, 40.8%. Moreover, the growth is 63.7% in the test on A549/ATCC NSCLC; 51% in the test on 786-0 renal; 47.6% with COLO 205 colon; 78.5% with DU-145 prostate; 17% in the test on K-562 leukemia; -32.5% (active) in the test with MDA-MB-231 breast. Moreover, the growth was -9.51% (active) in the test on RXF 393 renal; 76.4% with SF-268 CNS; -67.2% (active) in the test on SF-295 CNS; 58.8% with SF-539 CNS; -39.9% (active) in the test on UACC-257 melanoma; -30% (active) in the test with M14 melanoma. Moreover, the growth in the test with HCT-15 colon was 8.26% (active).

Consider `O=C1c2ccc3c4c(ccc(c24)C(=O)N1CCCCO)C(=O)N(CCCCO)C3=O`, for which the growth in the test with NCI-H23 lung was 80.5%; in the test on NCI-H322M lung, 90.9%; in the test with HOP-62 NSCLC, 83.9%; in the test with NCI-H460 lung, 89.6%; in the test on HOP-92 NSCLC, 16%; in the test on NCI-H522 lung it was -13.4% (active). For the same compound, the growth with A549/ATCC NSCLC was 45.6%; in the test with 786-0 renal, 67.8%; in the test on COLO 205 colon, 5.81% (active); with K-562 leukemia it was 4.34% (active); with MALME-3M melanoma, -7.29% (active); with MDA-MB-231 breast, 64.6%. The growth was 15.1% in the test with RXF 393 renal; 81.3% in the test on SF-268 CNS; 46.8% in the test on SF-295 CNS; 68.3% in the test with SF-539 CNS; -61% (active) with UACC-257 melanoma; 23.2% in the test on M14 melanoma. The growth in the test on HCT-15 colon was 48.5%.

As for `CC1=CCC(OC(=O)C(C)(C)CCC(O)(C(=O)OC2(C(C)C)CCC3(C)OC3C2)C(C)C)(C(C)C)CC1` (stereo not drawn), the growth was -73.2% (active) in the test with NCI-H23 lung; -93% (active) in the test with NCI-H322M lung; -66.7% (active) with HOP-62 NSCLC; -84.2% (active) with NCI-H460 lung; -71.7% (active) in the test with HOP-92 NSCLC; -76.3% (active) in the test with NCI-H522 lung. Besides, the growth in the test with A549/ATCC NSCLC was -82.8% (active); with 786-0 renal, -90.5% (active); with COLO 205 colon, -61.5% (active); in the test on DU-145 prostate it was -95.8% (active); in the test on MALME-3M melanoma it was -84.1% (active); in the test on MDA-MB-231 breast, -63.1% (active). In addition, the growth in the test with RXF 393 renal was -91.2% (active); with SF-268 CNS, -74.5% (active); in the test with SF-295 CNS it was -92.2% (active); in the test with SF-539 CNS, -97.3% (active); in the test with UACC-257 melanoma, -57.6% (active); in the test with M14 melanoma it was -81% (active). Further, the growth with HCT-15 colon was -59.8% (active).

For the compound `COc1cc(C2C(C#N)=C(N)OC3=C2C(=O)c2ccccc2C3=O)cc(OC)c1O` (stereo not drawn), the growth was 32.5% in the test with NCI-H23 lung; 47.7% in the test with NCI-H322M lung; 34.2% in the test with HOP-62 NSCLC; 12.7% in the test with NCI-H460 lung; 43.7% in the test with HOP-92 NSCLC; -10.1% (active) in the test with NCI-H522 lung. The growth in the test with A549/ATCC NSCLC was 52.3%; in the test on 786-0 renal it was 35.4%; in the test with COLO 205 colon it was 44.6%; with DU-145 prostate, 17.8%; in the test with MALME-3M melanoma, 54.7%; with MDA-MB-231 breast, 57.1%. Besides, the growth with SF-268 CNS was 42.2%; in the test on SF-295 CNS it was 29.3%; in the test with SF-539 CNS, 0.132% (active); with UACC-257 melanoma, 55.9%; in the test with M14 melanoma it was 21.1%; in the test on HCT-15 colon, 23.6%.

Regarding `COC(=O)c1c2c(c(C)[n+]([O-])c1C)C(=O)C=C(NCc1ccc(F)c(F)c1)C2=O`, the growth with NCI-H23 lung was -76% (active); in the test on NCI-H322M lung, -15.7% (active); with HOP-62 NSCLC, -11.8% (active); in the test with NCI-H460 lung, -26.3% (active); with HOP-92 NSCLC, -37.9% (active); with NCI-H522 lung it was -53.1% (active). In addition, the growth was -24.4% (active) in the test on A549/ATCC NSCLC; -3.8% (active) in the test on 786-0 renal; -99.6% (active) in the test with DU-145 prostate; 1.15% (active) in the test on K-562 leukemia; -100% (active) in the test on MALME-3M melanoma; -31.2% (active) in the test on MDA-MB-231 breast. Besides, the growth in the test with RXF 393 renal was -51% (active); in the test on SF-268 CNS, -12.2% (active); with SF-295 CNS, -99% (active); with SF-539 CNS, -95.7% (active); in the test on UACC-257 melanoma, -83% (active); in the test with M14 melanoma it was -88.2% (active). The growth in the test with HCT-15 colon was -83.3% (active).

With `Cc1ccc(N=NC2C(=O)N(c3ccc(Cl)cc3)N(c3ccc(Cl)cc3)C2=O)cc1`, the growth in the test on NCI-H23 lung was 95.6%; in the test with NCI-H322M lung, 97.4%; in the test on HOP-62 NSCLC it was 89.2%; with NCI-H460 lung, 99.8%; in the test on HOP-92 NSCLC, 101%; with NCI-H522 lung, 85.1%. The growth in the test on A549/ATCC NSCLC is 99%; with 786-0 renal, 108%; in the test on DU-145 prostate it was 107%; with K-562 leukemia it was 94.1%; in the test with MALME-3M melanoma, 98%; in the test with MDA-MB-231 breast it was 91.7%. Further, the growth in the test on RXF 393 renal was 113%; in the test with SF-268 CNS it was 100%; in the test on SF-295 CNS, 93.9%; in the test with SF-539 CNS, 100%; with UACC-257 melanoma, 86.8%; with M14 melanoma, 102%. In addition, the growth in the test with HCT-15 colon is 98.3%.
